According to PubChem BioAssay (Tox21):
Results filed as inconclusive are left out. Activity calls are given as the source filed them. The call rests on the fitted dose curve; in most records, active means well fitted curve in the direction sought with a large enough effect in the repeat runs; inconclusive means weak or mixed curves; inactive means no such curve, though single readings can be large; an effect the other way counts as inactive or inconclusive. Positions of bridges follow the written chain, without caps; N, C: chain ends. Non-standard residues stand in square brackets, D forms with d. Residues, ends and D or L forms follow the SMILES beside them. *: point of attachment. Dab(CH2SO3H) = N[C@@H](CCNCS(=O)(=O)O)C(=O)O; X3 = CC[C@@H](C)CCCCC(=O)*; Dab = NCC[C@H](N)C(=O)O

Experiments:
[1] = target: Nuclear receptor subfamily 1 group I member 2 (Rattus norvegicus) (UniProt Q9R1A7); assay: Rat pregnane X receptor (rPXR) activation by small molecules, qHTS assay (AID 1346983); conditions: rPXR luciferase reporter cells, One-Glo luminescence, 24 h; max activation: stronger effect = higher value; further: nearly all actives have a fitted effect of over 20% in size
Nuclear receptor subfamily 1 group I member 2 (Rattus norvegicus), sequence (Q9R1A7 whole entry, looked up): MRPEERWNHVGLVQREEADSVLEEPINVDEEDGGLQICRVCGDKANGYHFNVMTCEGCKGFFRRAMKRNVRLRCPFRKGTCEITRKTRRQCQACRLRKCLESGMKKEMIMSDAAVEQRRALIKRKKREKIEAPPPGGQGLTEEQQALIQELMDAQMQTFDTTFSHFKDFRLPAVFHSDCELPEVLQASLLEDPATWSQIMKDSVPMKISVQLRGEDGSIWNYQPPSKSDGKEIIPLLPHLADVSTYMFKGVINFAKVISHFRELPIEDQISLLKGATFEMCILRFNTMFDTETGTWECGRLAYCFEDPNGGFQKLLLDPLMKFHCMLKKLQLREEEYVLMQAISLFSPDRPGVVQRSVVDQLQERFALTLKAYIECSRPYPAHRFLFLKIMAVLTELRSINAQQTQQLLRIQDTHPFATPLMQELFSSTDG
How it was run: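 Luminescent readout (One-Glo luciferase, 30 min room temperature) followed 24 hr compound treatment at 37 C of rPXR cells plated 2,000 per well and preincubated 5hr; qHTS format with compounds delivered in DMSO.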

[2] = target: Nuclear receptor subfamily 1 group I member 2 (Homo sapiens) (UniProt O75469); assay: CYP3A4 induction through human pregnane X receptor (PXR) by small molecules, qHTS assay (AID 1346984); conditions: DPX-2 HepG2 PXR, CYP3A4-luciferin luminescence, 24 h; series mostly up to 46.1 µM; further: nearly all actives have a fitted effect of over 40% in size
How it was run: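 Cells (DPX-2; HepG2 with PXR element plus CYP3A4-promoter luciferase) settled 5hr, then were treated 24hr at 37C. A 3hr, 3uM-final Luciferin-IPA step preceded luminescence measurement with One-Glo.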

[3] = target: Nuclear receptor subfamily 1 group I member 2 (Homo sapiens) (UniProt O75469); assay: Human pregnane X receptor (PXR) activation by small molecules, qHTS assay (AID 1346985); conditions: DPX-2 HepG2 CYP3A4-luciferase, 24 h; series mostly up to 38.3 µM; further: nearly all actives have a fitted effect of over 40% in size
How it was run: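 DPX-2 cells (HepG2 co-transfected with a PXR response element and a CYP3A4-promoter luciferase construct) were seeded at 2,000 per well, rested 5 hr at 37C, then exposed to DMSO-dissolved compounds for 24 hr. Activation was read as luciferase luminescence.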
On the % scale 0 is the no-effect control and ±100 the full control effect.

CC(C)CCC[C@@H](C)[C@H]1CC[C@H]2[C@@H]3CC[C@@H]4C[C@H](O)CC[C@]4(C)[C@H]3CC[C@]12C
inactive: max activation [1] -7.28% | Potency [2] | Potency [3]

C=CC1=C(C(=O)O)N2C(=O)[C@@H](NC(=O)/C(=N/OCC(=O)O)c3csc(N)n3)[C@H]2SC1 (stereo in doubt)
inactive: max activation [1] -1.86% | Potency [2] | Potency [3]

CCOc1cc(CC(=O)N[C@@H](CC(C)C)c2ccccc2N2CCCCC2)ccc1C(=O)O
inactive: max activation [1] -4.89% | Potency [2] | Potency [3]

CC(C)(C)C(=O)OCC(=O)[C@H]1CC[C@H]2[C@@H]3CCC4=CC(=O)CC[C@]4(C)[C@H]3CC[C@]12C
inactive: max activation [1] -6.33% | Potency [2] | Potency [3]

C[C@@H]1C(=O)NC2=Nc3cccc(Cl)c3CN21
inactive: max activation [1] 3.73% | Potency [2] | Potency [3]

CC(C)C[C@H](NC(=O)[C@@H](COC(C)(C)C)NC(=O)[C@H](Cc1ccc(O)cc1)NC(=O)[C@H](CO)NC(=O)[C@H](Cc1c[nH]c2ccccc12)NC(=O)[C@H](Cc1cnc[nH]1)NC(=O)[C@@H]1CCC(=O)N1)C(=O)N[C@@H](CCCN=C(N)N)C(=O)N1CCC[C@H]1C(=O)NNC(N)=O
inactive: max activation [1] -1.54% | Potency [2] | Potency [3]

CC/C=C\C/C=C\C/C=C\C/C=C\C/C=C\C/C=C\CCC(=O)O
inactive: max activation [1] -7.03% | Potency [2] | Potency [3]

O=C(O)c1ccc(NC2OC[C@@H](O)[C@H](O)[C@H]2O)cc1 (some centres undefined)
inactive: max activation [1] 10.7% | Potency [2] | Potency [3]

CC[C@@H](C)CCCCC(=O)N[C@@H](CCNCS(=O)(=O)O)C(=O)N[C@H](C(=O)N[C@@H](CCNCS(=O)(=O)O)C(=O)N[C@H]1CCNC(=O)[C@H]([C@@H](C)O)NC(=O)[C@H](CCNCS(=O)(=O)O)NC(=O)[C@H](CCNCS(=O)(=O)O)NC(=O)[C@H](CC(C)C)NC(=O)[C@@H](CC(C)C)NC(=O)[C@H](CCNCS(=O)(=O)O)NC1=O)[C@@H](C)O (X3-[Dab(CH2SO3H)]T[Dab(CH2SO3H)][Dab][Dab(CH2SO3H)][dL]L[Dab(CH2SO3H)][Dab(CH2SO3H)]T; lactam 4-C)
inactive: max activation [1] -6.38% | Potency [2] | Potency [3]

CCCOC(=O)c1ccccc1O
inactive: max activation [1] -4.53% | Potency [2] | Potency [3]

O=P(O)(O)C(O)(Cn1ccnc1)P(=O)(O)O
inactive: max activation [1] -1.82% | Potency [2] | Potency [3]

O=C(O)c1cc(=O)c2c3nc4ccccc4oc-3cc(=O)c2[nH]1
inactive: max activation [1] -7.15% | Potency [2] | Potency [3]

NC(=O)CC[C@@H]1NC(=O)[C@H](Cc2ccccc2)NC(=O)[C@H](Cc2ccc(O)cc2)NC(=O)[C@@H](N)CSSC[C@@H](C(=O)N2CCC[C@H]2C(=O)N[C@@H](CCCN=C(N)N)C(=O)NCC(N)=O)NC(=O)[C@H](CC(N)=O)NC1=O
inactive: max activation [1] -0.0397% | Potency [2] | Potency [3]
